PubChem BioAssay (EPA / NIEHS)
Inconclusive results are not listed. Activity calls are given as the source filed them. Rule for the calls: active = hit-call score of the fitted dose curve at least 0.9, where 1 is the maximum; inconclusive = response in the unintended direction; inactive = score below 0.9.

Columns and labels:
[1] = TOX21_p53_BLA_p2_viability: Viability Assessment in the Tox21 HCT-116 p53 Agonism Beta-lactamase Assay, Phase 2 (AID 2283591);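 note: compound exposure lasted 16 h at 37 °C; actives lower the ATP signal meaning cytotoxicity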
Summary of the method: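 HCT116 p53-bla cells, 4000/well, dosed after 5 h plating (217-fold dilution of DMSO stocks) and incubated 16 h at 37C. Viability taken as cellular ATP by CellTiter-Glo luminescence after 30 min RT; signal loss marks cytotoxicity.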

[2] = molecular target: Cellular tumor antigen p53 (Homo sapiens) (UniProt P04637); experiment: TOX21_p53_BLA_p2_ratio: Tox21 HCT-116 p53 Agonism Beta-lactamase Assay, Ratio, Phase 2 (AID 2283592)
Sequence of Cellular tumor antigen p53 (Homo sapiens) (P04637 whole entry, looked up): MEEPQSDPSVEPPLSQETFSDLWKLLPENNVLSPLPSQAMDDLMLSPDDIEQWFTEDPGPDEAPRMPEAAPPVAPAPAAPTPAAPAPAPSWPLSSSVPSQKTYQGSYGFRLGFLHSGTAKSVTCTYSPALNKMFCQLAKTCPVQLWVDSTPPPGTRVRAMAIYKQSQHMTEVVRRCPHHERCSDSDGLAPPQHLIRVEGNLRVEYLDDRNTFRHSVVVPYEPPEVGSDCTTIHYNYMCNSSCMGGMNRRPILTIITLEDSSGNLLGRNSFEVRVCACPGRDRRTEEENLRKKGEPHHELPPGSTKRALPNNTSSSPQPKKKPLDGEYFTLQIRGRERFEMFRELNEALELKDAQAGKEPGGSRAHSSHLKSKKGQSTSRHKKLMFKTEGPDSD
Summary of the method: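 Cleaved-to-uncleaved substrate ratio (460 vs 530 nm) measured in HCT116 cells with an inducible beta-lactamase reporter linked to p53 activity. Compounds incubated 16 h at 37C before 2 h room-temperature CCF4-AM loading.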

[3] = molecular target: Cellular tumor antigen p53 (Homo sapiens) (UniProt P04637); experiment: TOX21_p53_BLA_p3_ratio: Tox21 HCT-116 p53 Agonism Beta-lactamase Assay, Ratio, Phase 3 (AID 2283596)
Summary of the method: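 Cells were seeded at 4000/well, rested 5 h at 37C, then dosed with DMSO compound solutions (217-fold dilution) for 16 h. CCF4-AM substrate was loaded for 2 h at room temperature, and the 460/530 nm emission ratio was fitted for gain of signal versus DMSO.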

[4] = TOX21_p53_BLA_p4_viability: Viability Assessment in the Tox21 HCT-116 p53 Agonism Beta-lactamase Assay, Phase 4 (AID 2283597);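 note: hits lower the luminescence signal meaning cytotoxicity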
Summary of the method: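 Viability is taken as cellular ATP: after 16 h compound exposure of HCT116 cells and a 2 h room-temperature CCF4-AM substrate step, CellTiter-Glo reagent is added and luminescence is measured 30 min later.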

[5] = molecular target: Cellular tumor antigen p53 (Homo sapiens) (UniProt P04637); experiment: TOX21_p53_BLA_p5_ratio: Tox21 HCT-116 p53 Agonism Beta-lactamase Assay, Ratio, Phase 5 (AID 2283599)
Summary of the method: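 HCT-116 p53-bla cells (4000/well) plated 5 h, dosed with compound (217-fold DMSO dilution) for 16 h at 37 C; CCF4-AM substrate 2 h at room temperature. Activity is the 460/530 nm emission ratio (405 nm excitation), fitted in gain-of-signal direction versus DMSO.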

[6] = TOX21_p53_BLA_p5_viability: Viability Assessment in the Tox21 HCT-116 p53 Agonism Beta-lactamase Assay, Phase 5 (AID 2283600)
Summary of the method: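 Viability is taken from cellular ATP content, measured by luciferase luminescence in the same wells after the beta-lactamase ratio read. Cells are seeded at 4000 per well and exposed to DMSO-dissolved compounds, diluted 217-fold, for 16 h.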

[7] = molecular target: Cellular tumor antigen p53 (Homo sapiens) (UniProt P04637); experiment: TOX21_p53_BLA_p4_ratio: Tox21 HCT-116 p53 Agonism Beta-lactamase Assay, Ratio, Phase 4 (AID 2283601)
Summary of the method: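 HCT-116 p53 beta-lactamase reporter cells (4000/well) preincubated 5 h, then compound (217-fold dilution of DMSO stock) for 16 h at 37C. CCF4-AM substrate added 2 h at room temperature; 460/530 nm emission ratio fitted upward versus DMSO.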

[8] = molecular target: Thyroid hormone receptor alpha (Rattus norvegicus) + Thyroid hormone receptor beta (Rattus norvegicus) (UniProt P18113+P63059); experiment: TOX21_TR_LUC_GH3_Antagonist_Followup: Tox21 GH3 Thyroid Hormone Receptor Antagonism Luciferase Follow-Up Assay (AID 2283942)
Summary of the method: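 Luminescence read-out (ONE-Glo, 30 min at room temperature) in GH3 reporter cells challenged with 1.0 nM T3 final. Compounds ran at 92 uM to 5nM over 15 concentrations for 24 h; DMSO served as negative control and baseline.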

[9] = molecular target: THRB (gene 7068) (UniProt P10828); experiment: TOX21_TRB_BLA_Antagonist_Followup_ratio: Tox21 Thyroid Hormone Receptor beta Antagonism Beta-lactamase (BLA) Follow-Up Assay, Ratio (AID 2283958)
Sequence of THRB (gene 7068) (P10828 whole entry, looked up, the tested form may be a part): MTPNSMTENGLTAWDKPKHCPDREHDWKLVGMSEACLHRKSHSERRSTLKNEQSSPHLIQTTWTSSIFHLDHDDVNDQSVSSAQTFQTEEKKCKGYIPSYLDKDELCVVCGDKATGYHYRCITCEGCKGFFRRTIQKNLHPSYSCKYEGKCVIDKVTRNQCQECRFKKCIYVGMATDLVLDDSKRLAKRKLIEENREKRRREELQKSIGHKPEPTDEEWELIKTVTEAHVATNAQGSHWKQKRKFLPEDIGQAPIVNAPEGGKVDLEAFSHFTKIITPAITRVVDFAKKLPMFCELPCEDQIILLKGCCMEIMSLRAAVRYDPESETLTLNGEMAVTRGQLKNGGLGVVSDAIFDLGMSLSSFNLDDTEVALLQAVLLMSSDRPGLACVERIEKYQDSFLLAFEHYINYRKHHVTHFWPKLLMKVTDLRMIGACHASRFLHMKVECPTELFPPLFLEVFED
Summary of the method: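 Using charcoal-stripped 2% FBS medium, human TRβ-LBD/GAL4 reporter HEK293T cells received test compounds for 18 h. The endpoint is the cleaved-to-uncleaved substrate ratio (460/530 nm).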

[10] = TOX21_TRB_BLA_Antagonist_Followup_viability: Viability Assessment in the Tox21 Thyroid Hormone Receptor beta Antagonism Beta-lactamase (BLA) Follow-Up Assay (AID 2283961)
Summary of the method: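 Cytotoxicity is measured in parallel with the antagonist-mode TRβ beta-lactamase screen, using ATP-coupled luciferase luminescence. Engineered HEK293T cells are treated for 18 h with 11-point compound series in triplicate.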

[11] = molecular target: Retinoic acid receptor RXR-alpha (Homo sapiens) (UniProt P19793); experiment: TOX21_TR_RXR_BLA_Antagonist_Followup_ratio: Tox21 Thyroid Hormone Receptor beta Retinoid X Receptor alpha (RXRa) Antagonism Beta-lactamase (BLA) Follow-Up Assay, Ratio (AID 2283972)
Sequence of Retinoic acid receptor RXR-alpha (Homo sapiens) (P19793 whole entry, looked up, the tested form may be a part): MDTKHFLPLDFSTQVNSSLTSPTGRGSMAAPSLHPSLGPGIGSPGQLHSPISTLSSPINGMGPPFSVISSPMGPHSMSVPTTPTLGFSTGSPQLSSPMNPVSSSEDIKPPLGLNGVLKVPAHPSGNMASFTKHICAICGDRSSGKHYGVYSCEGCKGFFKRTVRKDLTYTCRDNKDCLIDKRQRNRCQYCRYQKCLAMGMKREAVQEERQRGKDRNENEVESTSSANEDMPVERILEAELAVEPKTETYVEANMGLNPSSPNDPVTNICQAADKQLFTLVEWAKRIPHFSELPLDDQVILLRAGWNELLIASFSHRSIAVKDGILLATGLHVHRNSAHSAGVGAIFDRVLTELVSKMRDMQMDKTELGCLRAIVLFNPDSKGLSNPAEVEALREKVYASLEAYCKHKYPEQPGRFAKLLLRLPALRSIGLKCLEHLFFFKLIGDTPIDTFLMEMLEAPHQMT
Summary of the method: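 Antagonist mode used GAL4 UAS-driven beta-lactamase in HEK293T cells expressing RXRa, treated for 16 h with compound concentration series. Activity was taken from the blue/green (460:530 nm) ratio of cleaved to uncleaved substrate.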

[12] = TOX21_TR_RXR_BLA_Antagonist_Followup_viability: Viability Assessment in the Tox21 Thyroid Hormone Receptor beta Retinoid X Receptor alpha (RXRa) Antagonism Beta-lactamase (BLA) Follow-Up Assay (AID 2283979)
Summary of the method: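 RXRa-bla HEK293T cells (2,500/well, phenol red-free DMEM, 2% charcoal-stripped FBS) were attached 5 h, then exposed to compounds at 11 concentrations in triplicate for 16 h at 37C. Viability measured by CellTiter-Glo ATP luminescence, bidirectional fitting versus DMSO.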

[13] = molecular target: PGR (gene 5241) (UniProt P06401); experiment: TOX21_PR_BLA_Followup_Antagonist_ratio: Tox21 HEK293 Progesterone Receptor (PR) Antagonism Beta-lactamase Follow-Up Assay, Ratio (AID 2283934);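 note: PR-UAS-bla HEK293T cells stimulated with 1 nM R5020 agonist for 16 hr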
Sequence of PGR (gene 5241) (P06401 whole entry, looked up): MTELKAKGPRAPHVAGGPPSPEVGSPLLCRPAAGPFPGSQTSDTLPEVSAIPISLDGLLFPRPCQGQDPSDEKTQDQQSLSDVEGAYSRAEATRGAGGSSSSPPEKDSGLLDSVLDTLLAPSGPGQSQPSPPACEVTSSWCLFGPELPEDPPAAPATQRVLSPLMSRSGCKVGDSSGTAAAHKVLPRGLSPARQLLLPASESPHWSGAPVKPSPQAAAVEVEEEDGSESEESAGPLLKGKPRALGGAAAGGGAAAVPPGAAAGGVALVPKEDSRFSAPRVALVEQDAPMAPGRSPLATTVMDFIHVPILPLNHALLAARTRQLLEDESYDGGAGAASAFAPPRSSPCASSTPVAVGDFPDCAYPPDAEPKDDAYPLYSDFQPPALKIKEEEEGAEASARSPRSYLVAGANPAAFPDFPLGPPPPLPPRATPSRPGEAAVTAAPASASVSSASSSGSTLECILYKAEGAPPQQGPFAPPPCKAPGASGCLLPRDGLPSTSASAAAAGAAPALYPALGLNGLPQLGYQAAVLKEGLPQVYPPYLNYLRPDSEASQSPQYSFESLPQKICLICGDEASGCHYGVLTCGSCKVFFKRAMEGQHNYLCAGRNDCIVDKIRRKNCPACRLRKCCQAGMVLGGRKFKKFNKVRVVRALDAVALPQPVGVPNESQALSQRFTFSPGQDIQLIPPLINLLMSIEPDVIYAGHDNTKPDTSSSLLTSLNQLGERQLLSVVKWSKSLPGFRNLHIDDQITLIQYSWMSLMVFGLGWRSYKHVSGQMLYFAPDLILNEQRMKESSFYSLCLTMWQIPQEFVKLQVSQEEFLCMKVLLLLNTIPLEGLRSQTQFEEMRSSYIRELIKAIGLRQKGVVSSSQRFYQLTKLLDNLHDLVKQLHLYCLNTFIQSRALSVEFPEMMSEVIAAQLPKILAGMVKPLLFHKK
Summary of the method: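 Measured in PR-UAS-bla HEK293T cells co-treated with compound and 1 nM promegestone for 16 hr; beta-lactamase ratio read after 2 h FRET substrate loading, with parallel CellTiter-Glo cytotoxicity.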

[14] = TOX21_PR_BLA_Followup_Agonist_viability: Viability Assessment in the Tox21 HEK293 Progesterone Receptor (PR) Agonism Beta-lactamase Follow-Up Assay (AID 2283935);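 note: signal loss means lower viability so actives are cytotoxic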
Summary of the method: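 Viability is read as CellTiter-Glo luminescence, where loss of signal indicates cytotoxicity. The cells are PR-UAS-bla HEK293T given compounds for 16 hr at 37C and 5% CO2, in the same wells used for the bla readout.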

[15] = molecular target: PGR (gene 5241) (UniProt P06401); experiment: TOX21_PR_LUC_Followup_Antagonist: Tox21 HEK293 Progesterone Receptor (PR) Antagonism Luciferase Follow-Up Assay (AID 2283938);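 note: curve fitted upward as signal gain over DMSO baseline despite antagonist label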
Summary of the method: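 A follow-up to the PR bla screen using HEK293-PR-A-luc cells, multiplexed with cell viability to flag cytotoxicity. Reporter luminescence after 16 h compound exposure was analysed relative to DMSO.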

[16] = TOX21_PR_LUC_Followup_Antagonist_viability: Viability Assessment in the Tox21 HEK293 Progesterone Receptor (PR) Antagonism Luciferase Follow-Up Assay (AID 2283940)
Summary of the method: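 Loss of CellTiter-Glo ATP signal indicates cytotoxicity in HEK293-PR-A-luc cells grown in 10% charcoal-stripped FBS medium, seeded 3,000 per well and incubated 16 h with compound at 37C.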

[17] = TOX21_PR_LUC_Followup_Agonist_viability: Viability Assessment in the Tox21 HEK293 Progesterone Receptor (PR) Agonism Luciferase Follow-Up Assay (AID 2283941);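 note: loss of signal means cytotoxicity so actives lower viability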
Summary of the method: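 Seeding: HEK293-PR-A-luc, 3,000 cells/well, 5 h at 37C. Treatment: compound in DMSO, 16 h, 37C. Read: CellTiter-Glo ATP luminescence, signal loss taken as lower viability.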

Measured: AC50

CCc1ccc2c(c1)N(CC(C)CN(C)C)c1ccccc1S2 (stereo unspecified)
active: [1] 38.7 µM | [4] 36.2 µM
inactive: [2] | [3] | [5] | [6] | [7]

C[C@@H]1NC(=O)[C@@H](N)CNC(=O)[C@H](C2CCNC(N)=N2)NC(=O)/C(=C/NC(N)=O)NC(=O)[C@H](CNC(=O)C[C@@H](N)CCCN)NC1=O (stereo partly specified)
inactive: [1] | [2] | [3] | [4] | [5] | [6] | [7]

O=C(Nc1ccc(C(=O)O)c(O)c1)c1ccccc1
inactive: [1] | [2] | [3] | [4] | [5] | [6] | [7]

CCC(=O)O[C@H]1CC[C@H]2[C@@H]3CCc4cc(O)ccc4[C@H]3CC[C@]12C
active: [4] 37.2 µM
inactive: [1] | [2] | [3] | [5] | [6] | [7]

CC(=O)OCCN(CCOC(C)=O)c1ccc(N=Nc2ccc([N+](=O)[O-])cc2C#N)cc1
inactive: [1] | [2] | [3] | [4] | [5] | [6] | [7]

NC(=O)c1ncn([C@@H]2O[C@H](CO)[C@@H](O)[C@H]2O)c1O
inactive: [1] | [2] | [3] | [4] | [5] | [6] | [7]

C=C1CC[C@H](O)C/C1=C/C=C1\CCC[C@]2(C)[C@@H]([C@H](C)CC[C@@H](O)C(C)(C)O)CC[C@@H]12
active: [1] 20.1 µM | [2] 24.5 µM | [3] 26.9 µM | [4] 17.9 µM | [5] 22.5 µM | [6] 17.2 µM | [7] 21.1 µM

CCOc1ccccc1O[C@H](c1ccccc1)[C@H]1CNCCO1
inactive: [1] | [2] | [3] | [4] | [5] | [6] | [7]

O=S(=O)(O)C(F)(F)F
inactive: [1] | [2] | [3] | [4] | [5] | [6] | [7]

CC(C)C(O)C(C)(C)CO (stereo unspecified)
inactive: [1] | [2] | [3] | [4] | [5] | [6] | [7]

Nc1ccc(Oc2ccc(Cl)cc2)cc1
inactive: [1] | [2] | [3] | [4] | [5] | [6] | [7]

C[C@@H](O)[C@H](N)C(=O)O
inactive: [1] | [2] | [3] | [4] | [5] | [6] | [7]

CCN(CC)C(C)=O
inactive: [1] | [2] | [3] | [4] | [5] | [6] | [7]

OCc1ccccn1
inactive: [1] | [2] | [3] | [4] | [5] | [6] | [7]

CCOC(=O)/C=C(C)/C=C/C=C(C)/C=C/c1c(C)cc(OC)c(C)c1C
inactive: [1] | [2] | [3] | [4] | [5] | [6] | [7]

NS(=O)(=O)c1cc2c(cc1Cl)NC=NS2(=O)=O
inactive: [1] | [2] | [3] | [4] | [5] | [6] | [7]

N#Cc1ccc2c(c1)N(CCCN1CCC(O)CC1)c1ccccc1S2
active: [2] 40.4 µM | [5] 35.4 µM | [7] 25.1 µM
inactive: [1] | [3] | [4] | [6]

CC(C)Nc1ccccc1
inactive: [1] | [2] | [3] | [4] | [5] | [6] | [7]

Brc1c2ccccc2cc2ccccc12
inactive: [1] | [2] | [3] | [4] | [5] | [6] | [7]

CC(C)NCC(O)c1ccc(NS(C)(=O)=O)cc1 (stereo unspecified)
inactive: [1] | [2] | [3] | [4] | [5] | [6] | [7]

CC(Cl)C(Cl)Cl (stereo unspecified)
inactive: [1] | [2] | [3] | [4] | [5] | [6] | [7]

O=C(O)Cn1c(C(=O)Nc2nc(-c3ccccc3Cl)cs2)cc2ccccc21
inactive: [1] | [2] | [3] | [7]
active: [4] 38.9 µM | [5] 37.1 µM | [6] 40.7 µM

O=C(Cn1ccnc1[N+](=O)[O-])NCCO
inactive: [1] | [2] | [3] | [4] | [5] | [6] | [7]

CC(=O)N/N=C/c1ccc([N+](=O)[O-])o1
inactive: [1] | [3] | [6]
active: [2] 42.3 µM | [4] 40.9 µM | [5] 34.9 µM | [7] 41.3 µM

Oc1c(I)cc(I)c2cccnc12
active: [1] 10.6 µM | [4] 23 µM
inactive: [2] | [3] | [5] | [6] | [7] | [8] | [9] | [10] | [11] | [12]

O=C(Nc1ccc([N+](=O)[O-])cc1)Nc1ccc([N+](=O)[O-])cc1
inactive: [1] | [2] | [3] | [4] | [5] | [6] | [7]

CCCCNc1cc(C(=O)O)cc(S(N)(=O)=O)c1Oc1ccccc1
inactive: [1] | [2] | [3] | [4] | [5] | [6] | [7]

CC1(C)CCC(C)(C)c2cc(NC(=O)c3ccc(C(=O)O)cc3)ccc21
inactive: [2] | [13] | [14] | [15] | [16] | [17]
active: [1] 36.6 µM | [3] 39.1 µM | [4] 36.1 µM | [5] 44.2 µM | [6] 43.5 µM | [7] 44.7 µM
